Consider ten molecules from PubChem BioAssay (NCATS).

The target of assay [1] is Furin (Homo sapiens) (UniProt P09958). Briefly: Furin counterscreen qHTS for Zika virus inhibitors (AID 1347149). Also: nearly all actives have a fitted effect of over 70% in size. Also: potency is read from the fitted curve at half-maximal effect.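 As to activity change, negative = inhibition: purified recombinant full-length human furin enzyme at 5 nM; fluorescence gain from furin cutting a BOC-RVRR-AMC peptide substrate over 15 min; top concentration of the series differs between compounds; plate controls were no-inhibitor control for no effect and no-enzyme control for full effect.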 The note with it: furin enzymatic counterscreen, fluorogenic substrate; series mostly up to 114 µM. In short, it runs like this: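 Counterscreen measures cleavage of 2 microM BOC-RVRR-AMC, below its ~15 microM Km, by 5 nM full-length human furin at pH 7.0 after a 15-min compound preincubation. Inhibition derives from the 15-min fluorescence increase at 37C.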
Sequence of Furin (Homo sapiens) (P09958 whole entry, looked up): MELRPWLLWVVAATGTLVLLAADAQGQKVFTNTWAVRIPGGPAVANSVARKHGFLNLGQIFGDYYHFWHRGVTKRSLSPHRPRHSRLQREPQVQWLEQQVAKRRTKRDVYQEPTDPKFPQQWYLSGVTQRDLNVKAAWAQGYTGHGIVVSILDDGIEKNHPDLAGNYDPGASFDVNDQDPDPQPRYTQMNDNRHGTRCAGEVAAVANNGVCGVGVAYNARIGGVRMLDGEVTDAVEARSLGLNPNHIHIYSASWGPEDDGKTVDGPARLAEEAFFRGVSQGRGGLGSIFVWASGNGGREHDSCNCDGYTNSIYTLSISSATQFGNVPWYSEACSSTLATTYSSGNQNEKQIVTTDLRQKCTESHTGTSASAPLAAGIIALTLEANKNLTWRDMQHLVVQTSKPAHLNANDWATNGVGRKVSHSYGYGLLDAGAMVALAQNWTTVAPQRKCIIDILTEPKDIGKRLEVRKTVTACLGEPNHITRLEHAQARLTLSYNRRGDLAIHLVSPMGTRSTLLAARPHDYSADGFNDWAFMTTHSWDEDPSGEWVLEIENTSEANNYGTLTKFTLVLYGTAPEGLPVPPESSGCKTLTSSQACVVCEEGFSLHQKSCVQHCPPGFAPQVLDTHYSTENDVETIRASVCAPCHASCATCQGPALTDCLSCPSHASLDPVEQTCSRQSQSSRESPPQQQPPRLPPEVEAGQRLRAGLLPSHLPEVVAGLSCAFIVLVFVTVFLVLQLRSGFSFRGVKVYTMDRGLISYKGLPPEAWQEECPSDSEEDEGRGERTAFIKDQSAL

Assay [2] in a line: ZIKV-mCherry secondary qHTS for Zika virus inhibitors (AID 1347158). Also: top concentration of the series differs between compounds. The note with it: Vero cells, ZIKV-mCherry infection imaging, 48-72 h; series mostly up to 49.2 µM. The gist of the method: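 Compounds were tested in Vero monkey kidney cells infected with recombinant mCherry-expressing Zika virus at MOI 1 for 48-72 h at 37 °C. Fixed cells were nuclear-stained and imaged, and infection rate was taken as the fraction of mCherry-positive cells.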

The subject of assay [3] is Zika virus NS2B-NS3 protease (linked). Briefly: 384 well plate NINDS AMC confirmatory qHTS for Zika virus inhibitors (AID 1347163).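 Also: fluorescence of AMC released from Ac-VKTGKR-AMC peptide cleaved by the protease; top concentration of the series differs between compounds; 0% = no-inhibitor control and -100% = no-enzyme control; nearly all actives have a fitted effect of over 50% in size.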 The note with it: Recombinant NS2B-NS3 protease, Ac-VKTGKR-AMC fluorescence; series mostly up to 1 mM. In short, it runs like this: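 Fluorescence at 355/460 nm was read after 25 minutes of cleavage of 30 microM Ac-VKTGKR-AMC at room temperature, in the dark. Before substrate addition, compounds (up to 1 mM final) sat ~15 minutes with 5, 30 or 60 nM linked protease. Signals were normalized to no-enzyme and no-inhibitor wells.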
(qHTS replaces the single test concentration by a dilution series.)

Assay [4] concerns the target Cytochrome P450 3A4 (Homo sapiens) (UniProt P08684). Briefly: qHTS Assay for Inhibitors and Substrates of Cytochrome P450 3A4 (AID 884). Also: potency is read from the fitted curve at half-maximal effect; nearly all actives have a fitted effect of over 50% in size. The conditions noted are these: recombinant CYP3A4, Luciferin-PPXE luminescence; series mostly up to 57.1 µM. In short, it runs like this:
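Luminescent readout of luciferin produced by CYP3A4 (20 nM) dealkylation of Luciferin-PPXE, 25 uM (its KM). NADPH-driven reaction ran 60 min at RT after 10 min compound preincubation; data scaled to 57 uM ketoconazole as 100% inhibition.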

For assay [5] the target is unchanged. Briefly: qHTS Assay for Activators of Cytochrome P450 3A4 (AID 885). Also: nearly all actives have a fitted effect of over 65% in size. The note with it: recombinant CYP3A4, Luciferin-PPXE luminescence, 60 min; series mostly up to 57.1 µM. The gist of the method: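 Activators are scored by enhanced luminescence from CYP3A4 conversion of luciferin-PPXE (25uM, equal to KM) to luciferin, after 60 min at RT with an NADPH-regenerating system.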

The nature of assay [6]: Confirmation and Secondary Assay for Modulators of Hemoglobin Beta Chain Splicing at IVS2 654 locus (AID 910).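 Also: HeLa cells stably carrying EGFP split by mutant beta-globin IVS2-654 intron; per-well total GFP intensity by laser scanning cytometry after 2-day treatment; % of control where 0% means no effect.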 The note with it: HeLa EGFP-654 splicing reporter, GFP fluorescence, 48 h; series mostly up to 46.1 µM. In short, it runs like this: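 Readout: per-well total peak green fluorescence (488 nm ex, 500–520 nm em) from objects 5–250 µm, reflecting correct splicing of an EGFP-654 reporter. Compounds were applied for 2 days at 37 °C to overnight-plated HeLa EGFP-654 cells; controls were DMSO and 500 nM IVS2-654 PNA.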

The nature of assay [7]: Confirmation and Secondary Assay for Modulators of Hemoglobin Beta Chain Splicing at IVS2 705 locus (AID 930).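 Also: HeLa cells stably expressing the EGFP-705 splicing reporter; GFP fluorescence per well restored by corrected splicing of the IVS2-705 intron in EGFP; % of control where 0% means no effect.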 The note with it: HeLa EGFP-705 splicing reporter, GFP fluorescence, 48 h; series mostly up to 46.1 µM. The gist of the method:
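First, HeLa EGFP-705 cells are seeded at 500/well in Optimem with 2% FCS and left overnight. Next, compound or DMSO is added for 2 days. Finally wells are laser-scanned and total peak GFP intensity scored.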

Assay [8] can be described thus: qHTS Assay for Lipid Storage Modulators (AID 1519; calls by dose curve; as to activity change, negative = inhibition: % is scaled to controls: 0 for no effect and ±100 for the full control effect). The conditions noted are these: Drosophila S3 cells, BODIPY lipid droplet/cell ratio, laser cytometry, cells loaded with oleic acid. In short, it runs like this: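 Cells seeded at 5,000 per well were treated with compounds over a concentration series and loaded with oleic acid (400 uM, as added). Lipid droplet fluorescence (488 nm excitation, 500-530 nm channel) was read by laser-scanning cytometry and normalized to 20 uM Triacsin C.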

Assay [9] can be described thus: Confirmatory screen NINDS Rhodamine qHTS for Zika virus inhibitors (AID 1347161).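 Also: purified Zika NS2B-NS3 protease with linked NS2B cofactor domain and Rhodamine110 peptide substrate; plate controls were no-inhibitor control for no effect and no-enzyme control for full effect; nearly all actives have a fitted effect of over 60% in size.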 The note with it: purified enzyme assay, Rhodamine110 substrate fluorescence, 15 min; series mostly up to 114 µM. The gist of the method:
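Each compound, titrated, sat 15 min with 25 nM linked protease before 1.5 microM Rhodamine110 substrate went in. Fluorescence gain over the next 15 min, in pH 8.0 Tris with Tween 20, gave Hill-fitted curves.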

Assay [10] can be described thus: Tertiary RLuc qRT-PCR qHTS assay for Zika virus inhibitors (AID 1347169). Also: top concentration of the series differs between compounds; % is scaled to controls: 0 for no effect and ±100 for the full control effect; nearly all actives have a fitted effect of over 55% in size. The conditions noted are these: infected Vero cells, reporter luminescence, 48-72 h; series mostly up to 1.74 µM. In short, it runs like this:
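Vero, 1,000 cells/well, o/n 37 C; cpd pinned in DMSO; ZIKV-RLuc Cambodian, MOI 1-2, 48-72 h 37 C; live-cell RLuc substrate, lum read at 1-1.5 h.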
For orientation: Quantitative PCR measures a nucleic acid by following its amplification.

Assay [11] deals with Zika virus NS2B-NS3 protease (linked construct). Briefly: 384 well plate NINDS Rhodamine confirmatory qHTS for Zika virus inhibitors (AID 1347164). Also: nearly all actives have a fitted effect of over 65% in size. Also: potency is read from the fitted curve at half-maximal effect.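 As to activity change, negative = inhibition: top concentration of the series differs between compounds; plate controls were no-inhibitor control for no effect and no-enzyme control for full effect.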 The conditions noted are these: rhodamine-110 peptide substrate fluorescence; series mostly up to 1 mM. In short, it runs like this: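 Enzyme (final 5/30/60 nM) + cpd (DMSO), ~15 min; add Ac-LKRR-Rd 10 microM final; 25 min RT, dark; FI ex 485/em 538; normalized to no-enzyme, no-inhibitor ctrls; aprotinin intraplate ctrl.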

Assay [12] concerns the target Rap guanine nucleotide exchange factor 3 (Homo sapiens) (UniProt O95398). Briefly: Confirmatory qHTS for antagonist of cAMP-regulated guanine nucleotide exchange factor 3 (EPAC1) (AID 1645880).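 Also: plate controls were DMSO only for no effect and full effect of the ATA control for full effect; nearly all actives have a fitted effect of over 55% in size.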 The conditions noted are these: EPAC1 Rap1B-BODIPY-GDP exchange, fluorescence; series mostly up to 115 µM. In short, it runs like this: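 Released BODIPY-GDP fluoresces less than Rap1-bound BODIPY-GDP; the signal is followed at 480/540 nm at 5-min intervals over 30 min, after 5 min at room temperature. Reactions contain 100 nM EPAC1, 250 nM RAP1B-BODIPY-GDP and 50 uM GDP; results are normalized to ATA and DMSO.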

The target is the same in assay [13]. Briefly: Confirmatory qHTS for agonist of cAMP-regulated guanine nucleotide exchange factor 3 (EPAC1) (AID 1645881).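 Also: EPAC1 catalysed release of BODIPY-GDP from Rap1B seen as fluorescence loss; nearly all actives have a fitted effect of over 75% in size.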 The conditions noted are these: EPAC1 Rap1B BODIPY-GDP exchange fluorescence, 100% = cAMP control response; series mostly up to 154 µM.
For assay [14], the target named is Rap guanine nucleotide exchange factor 4 (Homo sapiens) (UniProt Q8WZA2). Briefly: Confirmatory qHTS for agonist of cAMP-regulated guanine nucleotide exchange factor 4 (EPAC2) (AID 1645884). Also: % is scaled to controls: 0 for no effect and ±100 for the full control effect; nearly all actives have a fitted effect of over 65% in size. The conditions noted are these: EPAC2 GEF activity, Rap1B-BODIPY-GDP fluorescence, percent relative to cAMP agonist control; series mostly up to 154 µM.
Sequence of Rap guanine nucleotide exchange factor 4 (Homo sapiens) (Q8WZA2 whole entry, looked up): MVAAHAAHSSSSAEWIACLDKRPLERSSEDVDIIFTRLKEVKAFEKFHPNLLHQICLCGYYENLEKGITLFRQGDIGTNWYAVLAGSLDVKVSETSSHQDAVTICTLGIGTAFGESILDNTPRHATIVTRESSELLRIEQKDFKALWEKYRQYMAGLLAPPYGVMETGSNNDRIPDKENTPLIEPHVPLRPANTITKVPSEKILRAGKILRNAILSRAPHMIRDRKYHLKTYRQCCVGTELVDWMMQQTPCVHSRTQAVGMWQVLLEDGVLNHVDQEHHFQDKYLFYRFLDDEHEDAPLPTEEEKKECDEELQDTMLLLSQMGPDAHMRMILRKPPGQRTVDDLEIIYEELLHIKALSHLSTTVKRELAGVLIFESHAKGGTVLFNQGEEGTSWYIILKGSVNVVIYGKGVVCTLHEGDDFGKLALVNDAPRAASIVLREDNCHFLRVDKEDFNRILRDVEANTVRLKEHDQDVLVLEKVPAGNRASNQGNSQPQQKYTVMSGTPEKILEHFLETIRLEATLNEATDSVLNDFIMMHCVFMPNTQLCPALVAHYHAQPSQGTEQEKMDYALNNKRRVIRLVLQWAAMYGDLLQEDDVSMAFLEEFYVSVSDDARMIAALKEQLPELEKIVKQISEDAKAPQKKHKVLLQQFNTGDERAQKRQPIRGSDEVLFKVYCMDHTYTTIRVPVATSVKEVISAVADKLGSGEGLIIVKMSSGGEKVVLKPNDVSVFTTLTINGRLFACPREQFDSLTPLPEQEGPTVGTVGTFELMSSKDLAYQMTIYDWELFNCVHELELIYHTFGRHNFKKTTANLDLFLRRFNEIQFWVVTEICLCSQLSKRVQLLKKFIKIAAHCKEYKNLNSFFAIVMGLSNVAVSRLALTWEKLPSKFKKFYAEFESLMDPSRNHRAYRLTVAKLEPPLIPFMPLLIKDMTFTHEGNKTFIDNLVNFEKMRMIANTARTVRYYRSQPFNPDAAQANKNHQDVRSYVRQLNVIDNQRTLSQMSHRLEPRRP
For assay [15] the target is unchanged. Briefly: Confirmatory qHTS for antagonist of cAMP-regulated guanine nucleotide exchange factor 4 (EPAC2) (AID 1645885). Also: nearly all actives have a fitted effect of over 25% in size. Also: potency is read from the fitted curve at half-maximal effect. As to activity change, negative = inhibition: % is scaled to controls: 0 for no effect and ±100 for the full control effect. The conditions noted are these: EPAC2 Rap1B-BODIPY-GDP exchange fluorescence, biochemical; series mostly up to 114 µM.
The target of assay [16] is Rap guanine nucleotide exchange factor 3 (Homo sapiens) (UniProt O95398). Briefly: Counterscreen qHTS for agonist of cAMP-regulated guanine nucleotide exchange factor 3 (EPAC1) (AID 1645889). Also: % of control where 0% means no effect; nearly all actives have a fitted effect of over 40% in size. The conditions noted are these: EPAC1 Rap1B-BODIPY-GDP exchange, fluorescence; series mostly up to 154 µM. In short, it runs like this:
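Rap1B-BODIPY-GDP 250 nM + GDP 50 uM; cpds 7-pt, final 9.74 nM–152 uM (activator mode) or from 7.32 nM upwards (inhibitor mode); RT; FI 480/540 nm at 5 and 30 min, then ± cAMP, reread.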
(In general: A counterscreen serves to expose hits that act by an unwanted route or on another target.)

Assay [17] deals with Cytochrome P450 1A2 (Homo sapiens) (UniProt P05177). Briefly: p450-cyp1a2 (AID 410; calls by dose curve; also: potency is read from the fitted curve at half-maximal effect). The conditions noted are these: recombinant CYP1A2, luciferin-ME demethylation, luminescence; series mostly up to 57 µM. In short, it runs like this: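 O-Demethylation of luciferin 6' methyl ether by human CYP1A2 is monitored as luciferase luminescence. Substrate sits at Km (100uM); enzyme is 20nM. Values are scaled to 57 uM furafylline as maximal inhibition.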
Sequence of Cytochrome P450 1A2 (Homo sapiens) (P05177 whole entry, looked up): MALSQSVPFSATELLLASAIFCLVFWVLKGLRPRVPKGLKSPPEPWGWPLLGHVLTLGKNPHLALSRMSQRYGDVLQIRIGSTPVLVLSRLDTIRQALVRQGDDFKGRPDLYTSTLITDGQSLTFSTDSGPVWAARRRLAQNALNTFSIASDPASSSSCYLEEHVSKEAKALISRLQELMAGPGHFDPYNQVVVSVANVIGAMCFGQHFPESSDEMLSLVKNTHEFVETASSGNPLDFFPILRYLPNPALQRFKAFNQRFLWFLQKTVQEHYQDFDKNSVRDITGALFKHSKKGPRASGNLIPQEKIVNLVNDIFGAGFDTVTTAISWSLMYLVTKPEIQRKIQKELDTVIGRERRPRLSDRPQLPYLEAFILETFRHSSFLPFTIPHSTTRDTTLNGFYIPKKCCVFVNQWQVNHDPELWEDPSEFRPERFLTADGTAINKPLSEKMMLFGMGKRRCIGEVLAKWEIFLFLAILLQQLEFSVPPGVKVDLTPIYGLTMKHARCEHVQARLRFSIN

The target in assay [18] is Glucocorticoid receptor (Homo sapiens) (UniProt P04150). Briefly: GR-GFP Redistribution (AID 450;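 active = compounds whose dose series gives a full or clear partial fitted curve of increased nuclear translocation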; also: potency is read from the fitted curve at half-maximal effect). The note with it: U2OS GR-GFP nuclear translocation, laser cytometry, 2 h.
Sequence of Glucocorticoid receptor (Homo sapiens) (P04150 whole entry, looked up): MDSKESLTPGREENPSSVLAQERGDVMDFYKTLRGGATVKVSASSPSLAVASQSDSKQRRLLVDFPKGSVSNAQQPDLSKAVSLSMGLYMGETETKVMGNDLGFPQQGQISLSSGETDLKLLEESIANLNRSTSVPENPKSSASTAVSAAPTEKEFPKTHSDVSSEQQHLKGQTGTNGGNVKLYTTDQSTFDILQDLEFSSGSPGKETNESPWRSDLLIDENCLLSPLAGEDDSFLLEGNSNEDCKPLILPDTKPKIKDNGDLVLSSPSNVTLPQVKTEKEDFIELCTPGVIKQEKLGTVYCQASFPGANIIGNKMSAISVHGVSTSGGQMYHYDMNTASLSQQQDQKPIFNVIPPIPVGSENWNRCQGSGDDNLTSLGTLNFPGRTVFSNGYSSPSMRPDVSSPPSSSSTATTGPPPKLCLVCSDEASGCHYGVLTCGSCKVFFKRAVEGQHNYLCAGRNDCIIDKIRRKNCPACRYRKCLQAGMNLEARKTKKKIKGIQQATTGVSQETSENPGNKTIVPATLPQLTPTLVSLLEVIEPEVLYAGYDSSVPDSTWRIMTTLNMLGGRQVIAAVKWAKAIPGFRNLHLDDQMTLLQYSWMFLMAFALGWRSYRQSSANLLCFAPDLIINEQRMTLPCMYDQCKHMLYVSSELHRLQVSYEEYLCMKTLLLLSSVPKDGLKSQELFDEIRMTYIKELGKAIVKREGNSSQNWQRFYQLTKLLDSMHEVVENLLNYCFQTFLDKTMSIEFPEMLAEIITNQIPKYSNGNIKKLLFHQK
Assay [19] shares this target. Briefly: GR-EFC Redistribution (AID 451; calls by dose curve; also: potency is read from the fitted curve at half-maximal effect). The note with it: CHO-K1 GR-EFC translocation, beta-gal luminescence, 2 h. The gist of the method:
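Translocation of GR-ED fusion to nuclear EA restores b-gal, read by luminescence after 1 h room-temperature detection. Engineered CHO-K1 biosensor cells, 1,000/well, exposed 2 h at 37 C to titrations up to 46 uM final.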

The structures appear in SMILES notation. Results filed as inconclusive are left out. Active and inactive are the calls of the source. Unless noted, calls follow the shape of the dose curve; as a rule, active = well fitted curve in the direction sought with a large enough effect; inconclusive = small, poorly fitted or top-dose-only effect, or another doubt; inactive = no such curve, though single readings can be large; an effect the other way counts as inactive or inconclusive.

Sequence of Rap guanine nucleotide exchange factor 3 (Homo sapiens) (O95398 whole entry, looked up): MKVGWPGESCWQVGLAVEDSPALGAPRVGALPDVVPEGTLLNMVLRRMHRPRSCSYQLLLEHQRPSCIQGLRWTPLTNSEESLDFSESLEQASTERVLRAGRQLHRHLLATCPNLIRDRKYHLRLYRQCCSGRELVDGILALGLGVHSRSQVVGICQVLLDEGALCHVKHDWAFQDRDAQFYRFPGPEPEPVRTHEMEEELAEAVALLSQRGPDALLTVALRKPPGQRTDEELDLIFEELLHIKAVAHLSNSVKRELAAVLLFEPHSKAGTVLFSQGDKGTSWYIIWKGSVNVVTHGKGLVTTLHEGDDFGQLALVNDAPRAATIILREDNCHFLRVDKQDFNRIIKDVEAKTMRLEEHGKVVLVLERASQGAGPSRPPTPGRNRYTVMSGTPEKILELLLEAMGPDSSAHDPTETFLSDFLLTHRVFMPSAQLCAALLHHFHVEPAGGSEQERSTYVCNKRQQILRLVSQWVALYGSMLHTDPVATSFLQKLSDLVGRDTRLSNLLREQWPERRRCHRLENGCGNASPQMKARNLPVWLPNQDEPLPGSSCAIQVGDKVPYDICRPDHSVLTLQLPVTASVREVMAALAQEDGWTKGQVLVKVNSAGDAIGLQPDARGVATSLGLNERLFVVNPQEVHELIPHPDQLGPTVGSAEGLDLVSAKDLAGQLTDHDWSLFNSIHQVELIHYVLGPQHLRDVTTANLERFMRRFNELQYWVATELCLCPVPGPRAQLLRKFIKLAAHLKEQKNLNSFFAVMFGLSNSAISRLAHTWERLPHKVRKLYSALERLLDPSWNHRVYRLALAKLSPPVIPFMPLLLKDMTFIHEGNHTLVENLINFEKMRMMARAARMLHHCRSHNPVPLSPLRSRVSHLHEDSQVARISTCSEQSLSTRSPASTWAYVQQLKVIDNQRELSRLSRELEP
Sequence of Cytochrome P450 3A4 (Homo sapiens) (P08684 whole entry, looked up): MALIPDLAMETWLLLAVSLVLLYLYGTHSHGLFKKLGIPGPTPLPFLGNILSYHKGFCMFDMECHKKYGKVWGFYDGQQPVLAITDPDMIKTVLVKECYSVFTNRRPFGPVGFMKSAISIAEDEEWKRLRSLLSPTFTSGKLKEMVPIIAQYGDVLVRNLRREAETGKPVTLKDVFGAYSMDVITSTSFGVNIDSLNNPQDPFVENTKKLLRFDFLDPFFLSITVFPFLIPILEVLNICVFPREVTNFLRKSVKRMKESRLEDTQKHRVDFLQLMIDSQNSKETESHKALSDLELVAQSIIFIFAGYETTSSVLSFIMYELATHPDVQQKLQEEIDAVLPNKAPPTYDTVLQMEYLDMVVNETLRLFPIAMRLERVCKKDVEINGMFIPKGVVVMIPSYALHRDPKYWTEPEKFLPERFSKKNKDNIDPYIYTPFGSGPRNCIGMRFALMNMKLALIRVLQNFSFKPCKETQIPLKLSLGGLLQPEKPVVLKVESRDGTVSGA

Take `COC(=O)c1ccc(NC(=O)CSc2ncc3c(n2)-c2cc(Cl)ccc2N(Cc2ccccc2)S3(=O)=O)cc1`: the Potency in [1] was 83.5 µM (active). In addition, the Potency result in assay [2] and in [3] was “inactive” in each case.

`O=C1C=CC(=O)c2c(O)c(Cl)c(Cl)c(O)c21`: the Potency in [4] was 31.6 µM (active). Besides, the Potency result in assay [5], in assay [1], in [9] and in assay [10] was “inactive” in each case. In addition, the molecule was called inactive in assay [6] and in assay [7]. For the same molecule, the activity change, negative = inhibition in [8] (at 57.5 µM (top of the series)) was 5.17% (inactive). Also, the figures for the max response in assay [8] (measured here: cell count channel max response) and in [8] (measured here: lipid channel max response) were 0.303% and 7.95%, respectively.

On to `O=C(COc1ccccc1)Nc1ccc(C(=O)OCc2cc(=O)n3nc(C4CC4)sc3n2)cc1`, for which the Potency entry in assay [1], in [9] and in assay [10] was “inactive” each time.

In the case of `COc1cccc(C(=O)Nc2ccc(C(=O)OCc3cc(=O)n4nc(C5CC5)sc4n3)cc2)c1`, in assay [1], the Potency is 41.8 µM (active). The Potency entry in assay [3] and in [11] was “inactive” in each case.

For `Cc1ccc(-c2nnc(Nc3ccc(O)cc3)c3ccccc23)cc1S(=O)(=O)NC(C)(C)CO`, the Potency result in [1] and in assay [10] was “inactive” each time.

Regarding `CCCCc1nn2c(=O)cc(COC(=O)c3ccc(NC(=O)CCc4ccccc4)cc3)nc2s1`, the Potency result in assay [1], in assay [2] and in [10] was “inactive” each time. The Potency in [11] was 25.1 µM (active).

Consider `Cc1oc2c(cc(NS(=O)(=O)c3ccc(C(C)C)cc3)c3ccccc32)c1C(=O)OCc1ccccc1`, for which the Potency entry in assay [1], in [2] and in [3] was “inactive” each time.

For the molecule `CCCCCCc1cc2cc(-c3cn4c(n3)sc3cc(OC)ccc34)c(=O)oc2cc1O`, the Potency result in assay [1], in assay [2], in [3], in assay [10], in assay [12] and in assay [16] was “inactive” throughout. Moreover, in assay [11], the Potency is 35.5 µM (active). In addition, the call in [13] and in assay [14] was inactive. In addition, the activity change, negative = inhibition in [15] was -6.89% [at 12.7 µM] (inactive).

Take `Cc1c(-c2ccc(O)cc2)nn(-c2ccc(O)cc2)c1-c1ccc(OCCN2CCCCC2)cc1`: the Potency in [17] is 12.6 µM (active); in assay [18], > 46 µM (inactive); in [19], > 46 µM (inactive).

In the case of `Cc1cc(C)cc(C(=O)N(C)[C@H](Cc2ccc(-c3ccccc3)cc2)C(=O)N[C@@H](Cc2c[nH]c3ccccc23)C(=O)O)c1`, the results for the Potency in [18], in assay [19] and in [15] were > 46 µM (inactive), > 46 µM (inactive) and 55.5 µM (active), respectively.
